Source: ChEMBL document CHEMBL1961873, “Compounds: GSK PKIS; Assays: Nanosyn kinase panel” (2012)

Experiments:
[1] = target: Serine/threonine-protein kinase MRCK alpha (Homo sapiens) (UniProt Q5VT25); details: at 0.1 µM
[2] = target: Serine/threonine-protein kinase MRCK alpha (Homo sapiens) (UniProt Q5VT25); details: at 1 µM
[3] = target: Serine/threonine-protein kinase MRCK beta (Homo sapiens) (UniProt Q9Y5S2); details: at 0.1 µM
[4] = target: Serine/threonine-protein kinase MRCK beta (Homo sapiens) (UniProt Q9Y5S2); details: at 1 µM
[5] = target: Ribosomal protein S6 kinase alpha-5 (Homo sapiens) (UniProt O75582); details: at 0.1 µM
[6] = target: Ribosomal protein S6 kinase alpha-5 (Homo sapiens) (UniProt O75582); details: at 1 µM
[7] = target: Ribosomal protein S6 kinase alpha-4 (Homo sapiens) (UniProt O75676); details: at 0.1 µM
[8] = target: Ribosomal protein S6 kinase alpha-4 (Homo sapiens) (UniProt O75676); details: at 1 µM
[9] = target: Ribosomal protein S6 kinase beta-1 (Homo sapiens) (UniProt P23443); details: at 0.1 µM
[10] = target: Ribosomal protein S6 kinase beta-1 (Homo sapiens) (UniProt P23443); details: at 1 µM

Sequence of Ribosomal protein S6 kinase alpha-4 (Homo sapiens) (O75676 whole entry, looked up): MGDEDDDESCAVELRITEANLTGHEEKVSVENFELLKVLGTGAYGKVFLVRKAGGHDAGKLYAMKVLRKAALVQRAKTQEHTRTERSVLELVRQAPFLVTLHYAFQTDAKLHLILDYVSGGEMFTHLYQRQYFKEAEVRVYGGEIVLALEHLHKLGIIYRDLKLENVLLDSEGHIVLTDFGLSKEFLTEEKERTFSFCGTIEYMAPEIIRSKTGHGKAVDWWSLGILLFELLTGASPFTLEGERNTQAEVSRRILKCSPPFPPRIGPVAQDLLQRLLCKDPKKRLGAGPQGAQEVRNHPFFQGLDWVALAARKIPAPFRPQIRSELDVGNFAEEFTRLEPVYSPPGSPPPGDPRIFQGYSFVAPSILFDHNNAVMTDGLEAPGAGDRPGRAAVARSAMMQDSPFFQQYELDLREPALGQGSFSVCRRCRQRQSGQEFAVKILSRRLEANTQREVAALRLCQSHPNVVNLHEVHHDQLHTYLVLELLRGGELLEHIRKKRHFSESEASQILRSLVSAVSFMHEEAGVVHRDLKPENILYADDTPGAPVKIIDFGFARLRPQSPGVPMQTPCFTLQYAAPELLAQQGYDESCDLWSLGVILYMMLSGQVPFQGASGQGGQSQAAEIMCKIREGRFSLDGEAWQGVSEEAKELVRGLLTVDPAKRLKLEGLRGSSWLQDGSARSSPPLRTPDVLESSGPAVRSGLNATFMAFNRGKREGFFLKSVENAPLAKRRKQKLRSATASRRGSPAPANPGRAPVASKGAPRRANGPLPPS
Sequence of Ribosomal protein S6 kinase beta-1 (Homo sapiens) (P23443 whole entry, looked up): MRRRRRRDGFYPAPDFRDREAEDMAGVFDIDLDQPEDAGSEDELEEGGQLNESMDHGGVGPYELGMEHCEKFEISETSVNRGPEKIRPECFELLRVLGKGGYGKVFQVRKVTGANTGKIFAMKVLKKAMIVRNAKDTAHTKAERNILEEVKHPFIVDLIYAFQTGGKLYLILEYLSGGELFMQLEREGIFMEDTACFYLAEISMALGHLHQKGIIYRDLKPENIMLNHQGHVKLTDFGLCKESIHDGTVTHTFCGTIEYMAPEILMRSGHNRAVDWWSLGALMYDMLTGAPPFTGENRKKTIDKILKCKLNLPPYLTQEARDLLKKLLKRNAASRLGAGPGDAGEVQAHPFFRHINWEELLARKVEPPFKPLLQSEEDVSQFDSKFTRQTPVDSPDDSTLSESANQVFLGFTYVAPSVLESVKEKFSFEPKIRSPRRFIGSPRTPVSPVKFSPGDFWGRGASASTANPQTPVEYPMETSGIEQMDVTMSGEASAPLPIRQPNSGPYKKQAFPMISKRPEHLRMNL
Sequence of Ribosomal protein S6 kinase alpha-5 (Homo sapiens) (O75582 whole entry, looked up): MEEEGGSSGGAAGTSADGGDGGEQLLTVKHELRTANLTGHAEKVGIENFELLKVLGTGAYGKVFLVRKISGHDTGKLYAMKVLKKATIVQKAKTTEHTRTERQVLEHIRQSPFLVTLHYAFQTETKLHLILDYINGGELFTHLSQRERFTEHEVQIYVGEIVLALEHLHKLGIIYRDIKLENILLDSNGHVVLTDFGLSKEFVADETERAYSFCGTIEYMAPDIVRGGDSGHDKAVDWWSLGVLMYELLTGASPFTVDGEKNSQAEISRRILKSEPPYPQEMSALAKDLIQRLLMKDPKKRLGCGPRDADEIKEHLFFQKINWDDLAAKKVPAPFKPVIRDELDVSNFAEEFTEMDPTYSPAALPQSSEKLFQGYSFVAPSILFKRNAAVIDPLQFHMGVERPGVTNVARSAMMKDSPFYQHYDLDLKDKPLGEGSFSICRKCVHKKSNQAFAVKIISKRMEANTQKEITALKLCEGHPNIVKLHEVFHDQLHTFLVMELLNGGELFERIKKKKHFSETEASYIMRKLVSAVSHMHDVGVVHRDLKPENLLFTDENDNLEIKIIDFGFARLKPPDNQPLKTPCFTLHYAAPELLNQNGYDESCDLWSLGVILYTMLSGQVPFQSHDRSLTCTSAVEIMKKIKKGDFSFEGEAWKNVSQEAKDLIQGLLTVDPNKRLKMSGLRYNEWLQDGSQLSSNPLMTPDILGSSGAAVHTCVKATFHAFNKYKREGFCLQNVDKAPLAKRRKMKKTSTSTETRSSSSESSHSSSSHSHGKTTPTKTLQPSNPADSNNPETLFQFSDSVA
Sequence of Serine/threonine-protein kinase MRCK beta (Homo sapiens) (Q9Y5S2 whole entry): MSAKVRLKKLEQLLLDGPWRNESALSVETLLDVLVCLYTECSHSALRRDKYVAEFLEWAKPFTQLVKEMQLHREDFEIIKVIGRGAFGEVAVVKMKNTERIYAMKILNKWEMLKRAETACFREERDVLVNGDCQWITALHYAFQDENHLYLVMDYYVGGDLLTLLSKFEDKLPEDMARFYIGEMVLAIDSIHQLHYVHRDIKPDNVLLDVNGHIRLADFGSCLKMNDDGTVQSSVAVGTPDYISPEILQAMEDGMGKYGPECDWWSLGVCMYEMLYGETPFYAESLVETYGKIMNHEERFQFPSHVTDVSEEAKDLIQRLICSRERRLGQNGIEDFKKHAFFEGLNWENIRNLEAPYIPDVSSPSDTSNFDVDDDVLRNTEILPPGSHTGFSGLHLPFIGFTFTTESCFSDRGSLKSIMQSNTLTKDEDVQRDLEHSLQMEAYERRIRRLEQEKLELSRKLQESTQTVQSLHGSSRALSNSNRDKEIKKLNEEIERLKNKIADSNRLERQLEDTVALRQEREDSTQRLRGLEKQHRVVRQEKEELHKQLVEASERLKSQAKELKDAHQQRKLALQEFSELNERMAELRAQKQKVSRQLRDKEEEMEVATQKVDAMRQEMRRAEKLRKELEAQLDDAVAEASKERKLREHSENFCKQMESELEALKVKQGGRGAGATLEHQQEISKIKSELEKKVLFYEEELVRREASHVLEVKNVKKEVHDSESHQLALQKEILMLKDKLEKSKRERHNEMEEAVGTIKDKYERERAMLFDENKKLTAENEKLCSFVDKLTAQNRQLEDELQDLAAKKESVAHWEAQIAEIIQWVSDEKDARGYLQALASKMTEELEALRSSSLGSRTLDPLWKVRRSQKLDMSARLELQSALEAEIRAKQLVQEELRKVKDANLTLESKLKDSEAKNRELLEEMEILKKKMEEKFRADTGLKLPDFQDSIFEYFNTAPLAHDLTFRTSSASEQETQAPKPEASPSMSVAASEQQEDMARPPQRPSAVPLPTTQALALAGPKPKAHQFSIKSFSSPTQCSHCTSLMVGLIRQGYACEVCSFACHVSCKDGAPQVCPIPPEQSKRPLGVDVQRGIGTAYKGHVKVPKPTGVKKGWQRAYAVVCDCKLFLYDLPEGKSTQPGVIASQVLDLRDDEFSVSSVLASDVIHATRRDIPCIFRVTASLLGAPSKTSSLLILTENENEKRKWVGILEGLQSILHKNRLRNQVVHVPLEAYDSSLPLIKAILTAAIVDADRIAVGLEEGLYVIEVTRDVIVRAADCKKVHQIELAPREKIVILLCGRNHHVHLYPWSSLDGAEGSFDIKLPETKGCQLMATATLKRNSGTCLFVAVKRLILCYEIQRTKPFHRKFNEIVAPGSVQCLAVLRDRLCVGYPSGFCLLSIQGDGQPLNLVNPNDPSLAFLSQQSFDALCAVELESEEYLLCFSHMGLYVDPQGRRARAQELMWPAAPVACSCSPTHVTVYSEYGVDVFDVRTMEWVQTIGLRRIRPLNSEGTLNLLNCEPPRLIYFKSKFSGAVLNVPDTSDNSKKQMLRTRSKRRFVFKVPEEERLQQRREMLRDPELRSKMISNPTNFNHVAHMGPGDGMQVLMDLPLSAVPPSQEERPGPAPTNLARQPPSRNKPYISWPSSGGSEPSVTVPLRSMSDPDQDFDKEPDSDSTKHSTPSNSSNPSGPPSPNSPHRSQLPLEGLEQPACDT

Structure (SMILES)	inhibition [1] [%]	inhibition [2] [%]	inhibition [3] [%]	inhibition [4] [%]	inhibition [5] [%]	inhibition [6] [%]	inhibition [7] [%]	inhibition [8] [%]	inhibition [9] [%]	inhibition [10] [%]
CN(C)c1cc2c(Nc3ccc4c(cnn4Cc4ccccc4)c3)ncnc2cn1	-0.16	0.83	1.04	1.67	3.83	6.2	2.42	6.24	2.01	3.88
OCc1ccc(-c2nc(-c3ccccn3)c(-c3ccc4c(c3)OCO4)[nH]2)cc1	0.27	-0.19	0.91	1.33	4.12	3.7	1.01	3.89	2.09	3.2
CC(C)c1ccc2c(c1)NC(=O)/C2=N/Nc1ccc(S(N)(=O)=O)cc1	2.04	-2.97	-0.17	-1.37	-0.47	-2.62	0.04	-1.31	-0.81	-1.36
c1ccc(Cc2nc3ccc(Nc4ncnc5ccccc45)cc3[nH]2)cc1	-0.57	-0.25	-0.96	-0.17	2.76	4.26	0.49	2.83	0.76	2.79
Cc1ccc2c(-c3ccnc(Nc4ccc5c(c4)OCCO5)n3)c(-c3ccc(C(F)(F)F)cc3)nn2n1	-5.75	-1.13	0.19	0.96	-0.15	-1.56	0.87	2.08	0.35	0.24
CC(C)c1ccc(Nc2nccc(-c3cnn4ncccc34)n2)cc1	-1.68	-0.92	-1.18	-0.74	0.84	1.36	1.31	2.98	0.78	1.58
C[C@@H](Oc1cc(-n2cnc3ccc(OCC4CCN(C)CC4)cc32)sc1C(N)=O)c1ccccc1C(F)(F)F	0.6	5.18	0.07	0.75	-2.08	-0.6	0	2.52	0.24	5.55
Cc1ccc(Nc2ccnc(Nc3cccc(C(N)=O)c3)n2)cc1O	-0.17	1.81	-0.24	-0.07	1.2	1.01	2.41	4.49	1.61	6.47
CN(c1ccc(NC(=O)Nc2ccc(OC(F)(F)F)cc2)cc1)c1ccnc(Nc2cccc(S(N)(=O)=O)c2)n1	-5.74	-0.82	-0.58	-2.72	0.92	-1.11	2	4.78	-0.25	1.95
Nc1nccc(C#Cc2cncnc2Nc2ccc(OCc3cccc(F)c3)c(Cl)c2)n1	0.06	-0.95	-0.16	2.38	4.15	4.83	1.39	4.41	1.09	1.35
CCS(=O)(=O)c1ccc(OC)c(Nc2ncc(-c3cccc(OC)c3)o2)c1	-0.07	-0.94	-0.48	0.59	3.23	7.32	-0.21	3.76	0.98	1.18
Cc1ccc(O)cc1Nc1ccnc2ccc(S(C)(=O)=O)cc12	-0.59	3.17	-0.33	1.42	11.4	9.44	2.55	3.94	3.76	2.87
Nc1nccc(-c2c(-c3ccc(F)cc3)ncn2CCCN2CCOCC2)n1	0.42	1.54	0.49	1.1	6.47	6.81	4.22	3.46	1.35	1.45
COc1cc(/C=N/Nc2ncnc3c2cnn3C(C)C)ccc1O	0	0.03	0.84	0.35	2.8	3.54	2.2	1.83	1.17	2.21
NS(=O)(=O)c1cccc(-c2cc3ccncc3cc2OCc2ccccc2)c1	0.79	-0.95	1.07	0.42	6.93	5.54	2.88	6.76	1.84	1.18
Cc1cc(-c2ccccn2)cc(C)c1/C=C/c1cncc(-c2nn[nH]n2)c1	2.46	1.25	0.75	0.41	3.34	2.91	0.46	1.78	0.44	1.44
